Experimental findings from PubChem BioAssay AID687030 (Broad Institute, 2013) are described below.

About 10 (0.7%) of roughly 1,400 compounds were called active. No rule for the calls is given here. Not all results are given here. Entries with a potency or affinity are not part of this list.

The experiment in a line: BHK-21 cell toxicity, dose response, cytotoxicity control, plate reader, cherry-pick samples (AID 687030).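 Also: cells were exposed to compound for three days before reading.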 The conditions noted are these: BHK-21 cells; series mostly up to 19.5 µM.
`C=CCC1NS(=O)(=O)OC(COC)C1C` (configuration not stated): the outcome was inactive. The result for `COCCCNc1oc(-c2ccccc2F)nc1C#N` reads “inactive”; that for `COc1ccc(-c2cc(NC=O)c3ncc(-c4cc(OC)c(OC)c(OC)c4)n3c2)c(OC)c1`, “inactive”; that for `COC(=O)C(Cc1csc2ccc(Cl)cc12)NC(=O)c1ccc(Cl)cc1` (configuration not stated), “inactive”. The result for `COc1ccc(NC(=O)N[C@@H]2CC[C@@H](CCNS(=O)(=O)c3cccc(Cl)c3)O[C@@H]2CO)cc1` reads “inactive”.

For `COc1ccc(NC(=O)N[C@H]2CC[C@@H](CCn3cc(C4(O)CCCC4)nn3)O[C@@H]2CO)cc1`, the outcome was inactive. The result for `O=C(c1cccc(Cl)c1)N1CCC2(CC1)NCCc1[nH]cnc12` reads “inactive”. Then `O=C(NCCN1CCOCC1)c1ccc2c(c1)N(Cc1ccc(F)cc1)C(=O)CS2`, with “inactive”; and `Cc1ccc(C(=O)NCC(=O)NCC(c2cccs2)N2CCOCC2)cc1C` (configuration not stated), with “inactive”; and `C[C@@H]1CN([C@H](C)CO)C(=O)c2cc(NC(=O)Nc3ccc(C(F)(F)F)cc3)ccc2O[C@H]1CN(C)C(=O)NC1CCCCC1`, with “inactive”. Take `CCCN(C)C1CN(Cc2cn(Cc3ccc(C)cc3)nn2)S(=O)(=O)C1` (configuration not stated): the outcome was inactive. For `COc1ccccc1N1CCN(Cc2cnc3ccc(Cl)cn23)CC1`, the compound was called inactive. `C[C@H]1CN([C@@H](C)CO)C(=O)c2cccc(NC(=O)C3CCCCC3)c2O[C@@H]1CN(C)Cc1ccc(C(=O)Nc2ccccc2N)cc1`: the compound was classed as inactive. The result for `C[C@@H]1CCCCO[C@@H](CN(C)C(=O)Nc2cccc3ccccc23)[C@H](C)CN([C@H](C)CO)C(=O)c2cc(NC(=O)CCC(F)(F)F)ccc2O1` reads “inactive”; that for `CCOC(=O)C1CCCN(c2c(N3CCOCC3)c(=O)c2=O)C1` (configuration not stated), “inactive”. On to `O=C(CN1CCN(C(=O)C2CCC2)CC1)Nc1ccc(F)cc1`, for which the outcome was inactive.

Consider `CCCCNC(=O)O[C@H]1C[C@@H]2CCN3C(=O)CCC[C@H]([C@H]1Cc1ccccc1)[C@H]23`, for which the call was inactive. As for `Cn1cnc(S(=O)(=O)N[C@@H]2CC[C@H](CC(=O)NCC3CCCCC3)O[C@@H]2CO)c1`, the result was inactive. As for `CCC1(c2ccccc2)NC(=O)N(CC(=O)Nc2ccccc2C(=O)N2CCCCC2)C1=O` (configuration not stated), the outcome was inactive. Turning to `CS(=O)(=O)c1cccc(-c2nnc(NC(=O)c3ccc(S(=O)(=O)N4CCCC4)cc3)o2)c1`, the compound was called inactive. As to `Clc1cc(Br)ccc1OCCCn1ccnc1`, the compound was classed as inactive. Then `Clc1cc(Br)ccc1OCCOCCN1CCCC1`, with “inactive”. The result for `c1cc(-c2ccc(N3CCOCC3)cc2)n2cnnc2c1` reads “inactive”.

Take `COc1ccc(C2CC(c3ccccc3)=NN2S(=O)(=O)c2ccccc2)c(OC)c1` (configuration not stated): the result was inactive. As to `O=C(C[C@@H]1CC[C@@H]2[C@H](COC[C@H](O)CN2CC2CCOCC2)O1)N1CCOCC1`, the result was inactive. Take `C[C@H](NC(=O)CCCOc1ccc(Cl)cc1Cl)c1nnc2ccccn12`: the compound was classed as inactive. On to `Cc1ccc(NC(=O)c2nc[nH]c2C(=O)N[C@@H](C)C(=O)OC(C)(C)C)cc1`, for which the compound was classed as inactive. The result for `Cc1ccc(NC(=O)c2ccc3c(c2)OCO3)cc1Cl` reads “inactive”. The result for `COc1ccc(OC)c(CN2C(=O)CN(S(C)(=O)=O)CC2(C)C(=O)NCc2ccccc2)c1` (configuration not stated) reads “inactive”. The result for `CNC(=O)C[C@H]1CC[C@@H]2[C@H](COC[C@@H](O)CN2C(=O)Nc2ccc3c(c2)OCO3)O1` reads “inactive”; that for `CN(C)C1(CNC(=O)C2CCN(S(=O)(=O)c3ccccc3C(F)(F)F)CC2)CCCCC1`, “inactive”; that for `CC(C)(C)c1ccc(NC(=O)NC2CCCc3ccccc32)cc1` (configuration not stated), “inactive”. As for `Cc1ccnc(NC(=O)c2ccc(Cl)c(S(=O)(=O)N3CCCC3)c2)c1`, the result was inactive. Then `COc1cccc(NC(=O)CN(C)C(=O)c2cccc(S(=O)(=O)N3c4ccccc4CC3C)c2)c1` (configuration not stated), with “inactive”.

Regarding `O=C(O)[C@]1(S(=O)(=O)c2ccccc2)C[C@@H]2ON=C(c3cccc(Br)c3)[C@@H]2C1`, the result was inactive. As for `COc1cccc(-c2ncc3ccccc3c2COC(=O)c2ccc(F)cc2)c1`, the compound was called inactive. Then `COc1ccc(C(N)c2csc(Nc3cc(Oc4ccccc4)ncn3)n2)cc1` (configuration not stated), with “inactive”. Then `CCN1[C@H](C(=O)NCCCN(C)C)[C@@H](CO)[C@@H]2Cn3c(ccc(-c4cccc(F)c4)c3=O)[C@@H]21`, with “inactive”; and `Cc1nc(CCNC(=O)CC2C(=O)NCCN2CC(C)C)nc2c1CCC2` (configuration not stated), with “inactive”.

As to `CCCS(=O)(=O)N1CCCC(C(=O)NCCc2cccc(C)c2)C1` (configuration not stated), the compound was classed as inactive. Then `C[C@@H]1CN([C@@H](C)CO)S(=O)(=O)c2ccc(-c3ccncc3)cc2O[C@H]1CN(C)C(=O)CC1CC1`, with “inactive”.

Consider `CC(=O)NC[C@H]1[C@H](c2ccc(-c3ccccc3F)cc2)[C@@H](CO)N1C(=O)C1CC1`, for which the compound was classed as inactive. Then `N#C[C@@H]1[C@H](c2ccc(-c3ccccc3F)cc2)[C@H](CO)N1C(=O)C1CC1`, with “inactive”; and `CCCNC(=O)C1(C)CCCN(Cc2ccc(C#N)cc2)C1` (configuration not stated), with “inactive”.

`O=C(c1cc(-c2cccs2)on1)N1CCCc2ccccc21`: the call was inactive. The result for `O=C1CCN(CCc2ccccc2)CCN1[C@H](COc1ccccc1)c1ccccc1` reads “inactive”. The result for `O=C1CN(C(=O)COC(=O)c2c(F)cccc2Cl)c2ccccc2N1` reads “inactive”; that for `COc1ccc(NC(=O)COC(=O)c2c(C)noc2C)cc1Cl`, “inactive”; that for `C[C@H]1[C@H](c2ccccc2)C[C@@H](C(=O)O)C1(C)C`, “inactive”. Then `COc1c(Cl)cc(Br)c(OC)c1C(=O)NC(=O)Nc1nc(C)cc(C)n1`, with “inactive”; and `CCCc1nc2c(C)cc(Br)cn2c1Cc1ccc(OC)cc1C`, with “inactive”. `CCN(c1ccccc1)S(=O)(=O)c1ccc(C(=O)N2CCN(c3ccccc3F)CC2)cc1`: the compound was classed as inactive. Then `CCCN1C[C@H](C)[C@H](OC)CN(C)C(=O)c2cc(NS(=O)(=O)c3cn(C)cn3)ccc2OC[C@@H]1C`, with “inactive”; and `C#CCNC(=O)C[C@@H]1C[C@@]2(C(=O)OC)CCCCC=C2N(Cc2cccc3ccccc23)C1=O`, with “inactive”; and `COc1cccc(S(=O)(=O)N2CC3(CN(C(=O)Nc4ccc(F)cc4)[C@H](CO)c4[nH]c5cc(OC)ccc5c43)C2)c1`, with “inactive”. On to `COc1ccc2c3c([nH]c2c1)[C@H](CO)N(C(=O)c1ccccc1)CC31CN(S(=O)(=O)c2cccs2)C1`, for which the compound was classed as inactive. Then `COc1ccccc1NC(=O)N1CCN(c2ccccn2)CC1`, with “inactive”; and `CCOC(=O)C[C@H]1c2ccccc2S(=O)(=O)N1c1ccccc1`, with “inactive”; and `O=C(Nc1ccc(Cl)cc1)N(CCCN1CCOCC1)Cc1cccs1`, with “inactive”. The result for `NC[C@H](Cc1ccccc1)NCCCCC1CCCCC1` reads “inactive”; that for `CO[C@@H](CN(C)C(=O)c1cc(Cl)cc(Cl)c1)[C@H](C)CN(C(=O)Nc1ccc(F)cc1)[C@@H](C)CO`, “inactive”. As to `COc1cccc(CNC(=O)[C@H]2CCCN2C(=O)C2CCCN2C(=O)c2ccc(OC)c(F)c2)c1` (some centres not stated), the outcome was inactive. Then `CCCNC(=O)[C@H]1[C@H](CO)[C@H]2Cn3c(cccc3=O)[C@H]2N1Cc1ccccc1Cl`, with “inactive”; and `COc1ccc(-c2sc3cc4c(cc3c2C#Cc2cncn2C)OCO4)cc1`, with “inactive”; and `CC(=O)Nc1cccc(OCCCNC(=O)c2ccc(C(C)(C)C)cc2)c1`, with “inactive”. Turning to `CC(C)(C)c1ccc(C(=O)Nc2ccc3c(c2)C(=O)NC3=O)cc1`, the outcome was inactive.

With `CN1C(=O)c2cc(NC(=O)NCc3ccccc3)ccc2OC[C@H]2O[C@H](CC(=O)NCC3CCCCC3)CC[C@H]21`, the compound was called inactive. For the compound `Cc1ccccc1OCCC(=O)OCC(=O)NCCc1ccc(S(N)(=O)=O)cc1`, the compound was called inactive. With `C[C@H](CO)N1C[C@H](C)[C@@H](CN(C)Cc2ccc3c(c2)OCO3)OCCCC[C@H](C)Oc2ccc(N(C)C)cc2C1=O`, the outcome was inactive. Then `CSc1ccccc1NC(=O)c1cc2c(=O)n3ccccc3nc2s1`, with “inactive”; and `CCN(CC)CCCNc1nc(C)cc(COC)c1C#N`, with “inactive”. The result for `CCCCN(C(=O)c1ccc2c(c1)NC(=O)CS2)c1ccccc1` reads “inactive”. The result for `O=C(OCc1ccccc1)N1CCCC2CC1c1ccccc12` (configuration not stated) reads “inactive”; that for `COc1cccc(OC)c1C(=O)N1CCN(Cc2c[nH]c3ccccc23)CC1`, “inactive”. Regarding `O=C(c1ccc(CNc2c(N3CCCC3)c(=O)c2=O)cc1)N1CCN(C2CCCCC2)CC1`, the compound was classed as inactive.

In the case of `CCOc1ccccc1-c1nnc(CS(=O)(=O)c2ccccc2)o1`, the result was inactive. Turning to `CCOC(=O)c1ccc(NC(=O)c2nc[nH]c2C(=O)NC2CCN(C(=O)OC(C)(C)C)CC2)cc1`, the result was inactive. The result for `Cc1cccc(N(C)c2cc(C)nc3nc(C)nn23)c1` reads “inactive”; that for `COCc1cccc(-c2csc(C(N)c3ccc(F)c(F)c3)n2)c1` (configuration not stated), “inactive”; that for `COc1ccc(S(=O)(=O)N2CCCCN3[C@H](CO)[C@H](c4ccc(C5=CCCC5)cc4)[C@@H]3C2)cc1`, “inactive”. The result for `COC(=O)c1ccc(NC(=O)C2CC3CCC2C3)cc1` (configuration not stated) reads “inactive”; that for `COc1ccc(C2(C)CC(C)(C)Nc3ccccc32)cc1` (configuration not stated), “inactive”. Then `CC(C)(O)C#Cc1ccc([C@@H]2[C@@H](CO)N3CCCCN(C(=O)c4ccc(F)cc4)C[C@@H]23)cc1`, with “inactive”; and `O[C@@H]1CN(Cc2cccs2)[C@@H](c2ccccc2)C[C@H]1n1cc(-c2ccc(F)cc2)nn1`, with “inactive”.

In the case of `COC(=O)c1c(NC(=O)CC2Sc3ccc(C(F)(F)F)cc3NC2=O)sc(C)c1C` (configuration not stated), the call was inactive. Take `COC(=O)c1ccc2nc(-c3ccc(F)cc3)c(Cc3ccccc3OC)n2c1`: the outcome was inactive. Turning to `CC(C)C(NS(=O)(=O)c1ccc2c(c1)C(C)(C)C(=O)N2C)C(=O)NCc1ccccc1Cl` (configuration not stated), the outcome was inactive. The result for `COc1ccc2c3c(n(C)c2c1)[C@H](CO)N(C(=O)Nc1ccccc1F)CC31CN(C)C1` reads “inactive”.

For `C[C@H]1CN([C@@H](C)CO)C(=O)c2cc(NC(=O)CCCN(C)C)ccc2O[C@@H]1CN(C)S(=O)(=O)c1ccc(Cl)cc1`, the outcome was inactive. Then `Cc1ccccc1OCCCCN1CCCCC1`, with “inactive”.

`Cc1ccc(SC[C@H](Cc2ccccc2)N2CC[C@@H](C)CCC2=O)cc1`: the call was inactive. Then `CC(C)c1ccc(NC(=O)Nc2nc(C(N)c3ccccc3Cl)cs2)cc1` (configuration not stated), with “inactive”.
